These results are taken from PubChem BioAssay (EPA / NIEHS).

Inconclusive results are not listed. Calls of active or inactive are those of the source. Rule for the calls, unless noted: active = hit-call score of the fitted dose curve at least 0.9, where 1 is the maximum; inactive = score below 0.9.

Read-out in test [1]: Monocyte Chemoattractant Protein-1 (MCP1), CCL2 (gene 6347)
The test is described as follows: BSK_LPS_MCP1: BioMAP Diversity Plus: LPS Assay for Monocyte Chemoattractant Protein-1 (MCP1) Biomarker Activity (AID 2283081).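 For AC50: secreted MCP-1 protein quantified by ELISA in culture supernatant.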 The following applies: primary human HUVEC with PBMC; actives raise or lower the signal. The procedure, abridged: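 Human umbilical vein endothelial cells co-cultured with PBMC, LPS-stimulated; secreted MCP-1 measured by ELISA 24 h after compound addition. Bidirectional curve fitting against DMSO baseline; SRB total-protein staining in parallel cultures for cytotoxicity.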

Test [2] is described as follows: BSK_LPS_PGE2: BioMAP Diversity Plus: LPS Assay for Prostaglandin E2 (PGE2) Biomarker Activity (AID 2283082).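 For AC50: secreted prostaglandin E2 measured by ELISA in LPS-stimulated co-culture.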 The following applies: primary human HUVEC with PBMC; actives raise or lower the signal. In short, it runs like this:
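Primary human endothelial cells and blood mononuclear cells, co-cultured with LPS, receive test chemical; PGE2 ELISA follows at 24 h, with SRB-stained parallel cultures flagging cytotoxicity.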

Read-out in test [3]: Macrophage colony-stimulating factor (MCSF), CSF1 (gene 1435)
The test is described as follows: BSK_LPS_MCSF: BioMAP Diversity Plus: LPS Assay for Macrophage colony-stimulating factor (MCSF) Biomarker Activity (AID 2283083). The conditions noted are these: primary human HUVEC with PBMC; actives raise or lower the signal. The procedure, abridged: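 HUVEC–PBMC co-culture, M-CSF measured by ELISA 24 h after chemical dosing. Fitted in both directions relative to DMSO as negative control; overt cytotoxicity assessed by SRB total-protein staining in parallel cultures.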

Read-out in test [4]: Tissue Factor, F3 (gene 2152)
Kind of test: BSK_LPS_TissueFactor: BioMAP Diversity Plus: LPS Assay for Tissue Factor Biomarker Activity (AID 2283084). The conditions noted are these: primary human HUVEC with PBMC; actives raise or lower the signal. In short, it runs like this: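 Human umbilical vein endothelial cells co-cultured with PBMC were dosed with compound. Cell-surface CD142 was measured by ELISA 24 h later. Activity was fitted bidirectionally against DMSO, with SRB total-protein staining in parallel cultures for cytotoxicity.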

Read-out in test [5]: Vascular cell adhesion molecule 1 (VCAM1), VCAM1 (gene 7412)
The test is described as follows: BSK_LPS_VCAM1: BioMAP Diversity Plus: LPS Assay for Vascular cell adhesion molecule 1 (VCAM1) Biomarker Activity (AID 2283086). The conditions noted are these: primary human HUVEC with PBMC; actives raise or lower the signal. The procedure, abridged: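 Measured by ELISA: VCAM-1 in LPS-activated HUVEC/PBMC co-cultures 24 h after treatment. Values reflect bidirectional fitting with DMSO as baseline.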

Read-out in a further test: CD38, CD38 (gene 952)
The test is described as follows: BSK_SAg_CD38: BioMAP Diversity Plus: SAg Assay for CD38 Biomarker Activity (AID 2283087). The conditions noted are these: primary human HUVEC with PBMC; actives raise or lower the signal. In short, it runs like this: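 Measures CD38 on a human endothelial/PBMC co-culture driven by SEB and TSST-1, 24 h after compound exposure, using ELISA with fluorescence detection; DMSO defines baseline for bidirectional curve fitting.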

Read-out in another test: CD40, CD40 (gene 958)
Kind of test: BSK_SAg_CD40: BioMAP Diversity Plus: SAg Assay for CD40 Biomarker Activity (AID 2283088). The conditions noted are these: primary human HUVEC with PBMC; actives raise or lower the signal. The procedure, abridged:
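HUVEC plus PBMC co-culture, superantigen-activated, with CD40 read by ELISA 24 h after dosing. Curves fitted in both directions against DMSO. Overt cytotoxicity checked by parallel SRB total-protein staining.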

Read-out in another test: CD69, CD69 (gene 969)
The test is described as follows: BSK_SAg_CD69: BioMAP Diversity Plus: SAg Assay for CD69 Biomarker Activity (AID 2283089).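 For AC50: cell surface CD69 protein quantified by ELISA with fluorescence detection.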 The conditions noted are these: primary human HUVEC with PBMC; actives raise or lower the signal. In short, it runs like this:
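Values derive from bidirectional fitting relative to DMSO vehicle. Cells: umbilical vein endothelium plus peripheral blood mononuclear cells, treated 24 h before fluorescent ELISA for CD69.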

Read-out in test [6]: Monocyte Chemoattractant Protein-1 (MCP1), CCL2 (gene 6347)
Kind of test: BSK_SAg_MCP1: BioMAP Diversity Plus: SAg Assay for Monocyte Chemoattractant Protein-1 (MCP1) Biomarker Activity (AID 2283090). The conditions noted are these: primary human HUVEC with PBMC; actives raise or lower the signal. In short, it runs like this: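 Values derive from bidirectional fitting of ELISA-measured MCP1 against DMSO controls. Readings were taken 24 h after dosing human vascular endothelial cells co-cultured with peripheral blood mononuclear cells under superantigen stimulation.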

Read-out in test [7]: E-selectin (Homo sapiens) (UniProt P16581)
The test is described as follows: BSK_SAg_Eselectin: BioMAP Diversity Plus: SAg Assay for Eselectin Biomarker Activity (AID 2283091). The following applies: primary human HUVEC with PBMC; actives raise or lower the signal. In short, it runs like this: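 Human umbilical vein endothelial cells co-cultured with peripheral blood mononuclear cells, SAg system. E-selectin is measured by ELISA 24 h after dosing and fitted bidirectionally against DMSO. Cytotoxicity is checked by SRB staining of parallel cultures.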

Read-out in test [8]: Monokine induced gamma interferon (MIG), CXCL9 (gene 4283)
The test is described as follows: BSK_SAg_MIG: BioMAP Diversity Plus: SAg Assay for Monokine induced gamma interferon (MIG) Biomarker Activity (AID 2283092). The following applies: primary human HUVEC with PBMC; actives raise or lower the signal. In short, it runs like this:
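Values reflect bidirectional fitting of ELISA-measured MIG against DMSO vehicle, taken 24 h after dosing of a co-culture of human umbilical vein endothelial cells and peripheral blood mononuclear cells.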

Test [9] can be described thus: BSK_SAg_PBMCCytotoxicity: PBMC Cytotoxicity Assessment in the BioMAP Diversity Plus: SAg Assay (AID 2283093).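 For AC50: PBMC superantigen activated with SEB plus TSST-1 one hour after compound addition.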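 Note: PBMC viability measured as Alamar Blue reduction fluorescence at 546/580 nm; fitted both ways against DMSO so a hit may be loss or gain of signal.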 The conditions noted are these: primary human HUVEC with PBMC. The procedure, abridged:
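Alamar Blue reduction (6 h, 546/580 nm) reports PBMC cytotoxicity after 90 h superantigen activation (SEB, TSST-1; 20 ng/mL final each) with 1 h compound pre-treatment. Gain or loss of signal fitted versus DMSO.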

Read-out in test [10]: Interleukin-8 (IL8), CXCL8 (gene 3576)
The test is described as follows: BSK_SAg_IL8: BioMAP Diversity Plus: SAg Assay for Interleukin-8 (IL8) Biomarker Activity (AID 2283094). The conditions noted are these: primary human HUVEC with PBMC; actives raise or lower the signal. In short, it runs like this: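 Primary human endothelial cells with PBMC, exposed 24 h; IL-8 determined by ELISA, analysed bidirectionally relative to DMSO.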

Test [11] is described as follows: BSK_SAg_Proliferation: Cell Proliferation Assessment in the BioMAP Diversity Plus: SAg Assay (AID 2283095).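 Note: relative cell number as total protein by SRB absorbance in sub-confluent culture.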 The following applies: primary human HUVEC with PBMC. In short, it runs like this:
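A human primary co-culture of umbilical vein endothelium and blood mononuclear cells receives compound; relative cell number is quantified at 96 h by SRB staining and 560 nm absorbance, with DMSO-referenced bidirectional curve fitting.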

A short description of test [12]: BSK_SAg_SRB: Viability Assessment in the BioMAP Diversity Plus: SAg Assay (AID 2283096).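 Note: cells read one day after compound addition; hits may be either gain or loss of signal compared with DMSO.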 The conditions noted are these: primary human HUVEC with PBMC. In short, it runs like this: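 This overt-cytotoxicity endpoint quantifies protein in human endothelial/PBMC co-cultures at 24 h using SRB absorbance (560 nm) after trichloroacetic acid fixation. Values reflect signal change from the DMSO negative control, fitted bidirectionally.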

The target of test [13] is human CYP1A1, CYP1A1 (gene 1543) (UniProt P04798). The test is described as follows: NVS_ADME_hCYP1A1: NovaScreen (NVS) CYP450-related Enzyme Activity (ADME) Assay for human CYP1A1 (AID 2283100; active = hit-call score of the fitted dose curve at least 0.9, where 1 is the maximum). The procedure, abridged: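 Recombinant CYP1A1 with a fluorogenic substrate, cell-free, read 1 h after dosing; acetonitrile as negative control. Single-concentration screen at 10 uM in duplicate, then concentration-response up to 20 uM for chemicals meeting ~30% inhibition threshold.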

Test [14] has as its target human CYP2A6, CYP2A6 (gene 1548) (UniProt P11509). Kind of test: NVS_ADME_hCYP2A6: NovaScreen (NVS) CYP450-related Enzyme Activity (ADME) Assay for human CYP2A6 (AID 2283099; active = hit-call score of the fitted dose curve at least 0.9, where 1 is the maximum). The procedure, abridged: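 Recombinant human CYP2A6 expressed in insect cells, cell-free; fluorogenic substrate turnover read by fluorescence intensity 0.5 h after dosing. Primary screen 10 uM in duplicate, then concentration-response up to 20 uM; acetonitrile as negative control.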

Chain of E-selectin (Homo sapiens) (P16581 whole entry, looked up): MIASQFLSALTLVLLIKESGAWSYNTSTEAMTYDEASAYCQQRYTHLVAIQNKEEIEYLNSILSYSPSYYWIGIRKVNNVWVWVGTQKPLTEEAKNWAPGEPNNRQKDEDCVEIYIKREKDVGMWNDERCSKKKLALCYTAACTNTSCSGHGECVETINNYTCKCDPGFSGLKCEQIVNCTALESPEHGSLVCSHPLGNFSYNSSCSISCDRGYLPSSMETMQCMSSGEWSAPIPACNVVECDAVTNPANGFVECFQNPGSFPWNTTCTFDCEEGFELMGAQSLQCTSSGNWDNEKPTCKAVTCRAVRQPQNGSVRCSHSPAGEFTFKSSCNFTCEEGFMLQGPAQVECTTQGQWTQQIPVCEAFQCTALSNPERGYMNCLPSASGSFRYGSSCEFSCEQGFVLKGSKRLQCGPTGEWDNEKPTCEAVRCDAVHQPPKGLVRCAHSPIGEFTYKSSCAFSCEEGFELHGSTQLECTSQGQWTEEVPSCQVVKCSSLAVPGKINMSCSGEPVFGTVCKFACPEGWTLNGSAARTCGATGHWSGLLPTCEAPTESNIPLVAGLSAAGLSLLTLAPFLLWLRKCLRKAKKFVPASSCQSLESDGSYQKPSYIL
Chain of human CYP1A1, CYP1A1 (gene 1543) (P04798 whole entry, looked up): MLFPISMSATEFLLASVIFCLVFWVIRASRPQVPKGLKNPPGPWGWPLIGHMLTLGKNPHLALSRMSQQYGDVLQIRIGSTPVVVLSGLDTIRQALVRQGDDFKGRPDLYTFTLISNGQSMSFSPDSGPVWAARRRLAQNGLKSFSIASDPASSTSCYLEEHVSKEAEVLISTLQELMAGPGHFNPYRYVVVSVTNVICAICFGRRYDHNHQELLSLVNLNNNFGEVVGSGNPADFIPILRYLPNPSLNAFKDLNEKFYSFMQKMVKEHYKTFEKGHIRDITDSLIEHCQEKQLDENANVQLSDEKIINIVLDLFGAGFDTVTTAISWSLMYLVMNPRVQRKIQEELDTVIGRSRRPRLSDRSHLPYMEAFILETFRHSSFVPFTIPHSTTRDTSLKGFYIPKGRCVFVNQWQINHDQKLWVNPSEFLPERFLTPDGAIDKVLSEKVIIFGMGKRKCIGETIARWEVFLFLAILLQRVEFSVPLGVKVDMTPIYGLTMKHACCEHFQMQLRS
Chain of human CYP2A6, CYP2A6 (gene 1548) (P11509 whole entry, looked up): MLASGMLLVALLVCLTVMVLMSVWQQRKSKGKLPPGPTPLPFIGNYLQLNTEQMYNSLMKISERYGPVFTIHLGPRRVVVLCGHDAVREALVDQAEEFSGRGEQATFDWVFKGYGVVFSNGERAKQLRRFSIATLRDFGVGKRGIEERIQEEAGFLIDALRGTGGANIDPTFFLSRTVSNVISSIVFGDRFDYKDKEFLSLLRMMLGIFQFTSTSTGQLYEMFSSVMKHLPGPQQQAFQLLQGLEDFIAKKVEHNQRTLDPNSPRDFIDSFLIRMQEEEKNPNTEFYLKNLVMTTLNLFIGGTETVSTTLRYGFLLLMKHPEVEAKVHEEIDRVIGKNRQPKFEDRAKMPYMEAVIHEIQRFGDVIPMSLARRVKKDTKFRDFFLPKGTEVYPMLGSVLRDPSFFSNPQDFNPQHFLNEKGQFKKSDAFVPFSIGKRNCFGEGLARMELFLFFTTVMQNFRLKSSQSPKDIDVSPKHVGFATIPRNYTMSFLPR

For `O=C(O)C(F)(F)C(F)(F)C(F)(F)C(F)(F)C(F)(F)F`, the outcome in test [1] was “inactive”; in test [2] it was “inactive”; in test [3], “inactive”; in test [4], “inactive”; in [5], “inactive”; with CD38, CD38 (gene 952), “inactive”. For the same compound, the outcome in the test with CD40, CD40 (gene 958) was “inactive”; in the test with CD69, CD69 (gene 969), “inactive”; in [6], “inactive”; in [7], “inactive”; in test [8] it was “inactive”; in test [9], “inactive”. Also, the outcome in test [10], in test [11] and in test [12] was inactive.

With `Nc1ccc(-c2ccc(N)cc2)cc1`, the outcome in [1] was “inactive”; in test [3], “inactive”; in test [4] it was “inactive”; in test [5], “inactive”; with CD38, CD38 (gene 952), “inactive”; in the test with CD40, CD40 (gene 958), “inactive”. In addition, the outcome with CD69, CD69 (gene 969) is “inactive”; in test [6], “inactive”; in [7], “inactive”; in test [9], “inactive”; in test [10], “inactive”; in test [11] it was “inactive”. Besides, the result in test [12] was inactive. For the same compound, the AC50 in [2] is 8.27 µM (active); in [13] it was 3.1 µM (active).

Take `Clc1ccc(C(c2ccccc2Cl)C(Cl)(Cl)Cl)cc1` (configuration not stated): the AC50 in [1] is 21.6 µM (active); in test [2] it was 4.54 µM (active); in [3], 18.3 µM (active); in [4] it was 23.4 µM (active); in test [5], 19.2 µM (active); in the test with CD38, CD38 (gene 952) it was 20.1 µM (active). In addition, the AC50 was 14.1 µM (active) in the test with CD40, CD40 (gene 958); 23.2 µM (active) with CD69, CD69 (gene 969); 21.5 µM (active) in test [6]; 24.7 µM (active) in [7]; 27.6 µM (active) in test [8]; 8.98 µM (active) in test [9]. In addition, the AC50 in test [10] is 13.5 µM (active); in test [11], 6.64 µM (active); in test [12], 12.7 µM (active); in [13] it was 5.21 µM (active).

Consider `Cc1cc2c3c(c1)C(c1ccccc1)=N[C@@H](NC(=O)c1ccncc1)C(=O)N3CC2`, for which the outcome in [1], in test [2], in test [4], in [5], in [8] and in [9] was inactive. Besides, the outcome in test [11], in test [12] and in test [14] was inactive. Also, the AC50 in test [3] is 4.6 µM (active); with CD38, CD38 (gene 952), 11.8 µM (active); in the test with CD40, CD40 (gene 958), 20 µM (active); in the test with CD69, CD69 (gene 969), 5.02 µM (active); in test [6], 20 µM (active); in test [7], 4 µM (active). For the same compound, in test [10], the AC50 is 6.46 µM (active).
